Laboratory results as given in PubChem BioAssay (NCATS).
Records with an inconclusive call do not appear. Calls of active or inactive are those of the source. The call rests on the fitted dose curve; in most records, active means well fitted curve in the direction sought with a large enough effect; inconclusive means small, poorly fitted or top-dose-only effect, or another doubt; inactive means no such curve, though single readings can be large; an effect the other way counts as inactive or inconclusive.

What was measured:
[1] = Cellular Toxicity (caspase-3) Mesangial (AID 660); settings: mesangial cells, normalized: DMSO 0%, 100 µM tamoxifen 100%; at 91.7 µM (top of the series);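 further: combined caspase 3 and 7 activity read by Caspase-Glo luminescence; cells exposed to compound for 16 h before the caspase read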
Procedure, shortened: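 Caspase 3/7 activation measured by Caspase-Glo 3/7 luminescence (20 min, room temperature) following 16 h exposure of mesangial cells (1000/well); AC50 from Hill-equation fit, normalized to DMSO and 100 uM tamoxifen.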

[2] = Cellular Toxicity (caspase-3) SK-N-SH (AID 661);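 further: cells exposed to compound for 16 hours; 0% = DMSO basal and 100% = 10 µM staurosporine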
Procedure, shortened: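 Caspase 3/7 activation was read by luminogenic substrate cleavage after 16 hour treatment of SK-N-SH cells. Signal was scaled between DMSO and 10 uM staurosporine, and concentration-response data were fitted with the Hill equation for AC50.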

[3] = Cellular Toxicity (caspase-3) H-4-II-E (AID 663); settings: H-4-II-E rat hepatoma, scaled: DMSO 0%, 100 µM tamoxifen 100%; at 92.2 µM (top of the series);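 further: cells exposed to compound for 16 hr before readout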
Procedure, shortened: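 Caspase 3/7 activation measured by luminescent aminoluciferin substrate cleavage after 16 hr compound treatment of H-4-II-E cells in complete medium. Increase normalized between DMSO (basal) and 100 uM tamoxifen (100%); Hill-equation AC50 from concentration-response.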

[4] = Cellular Toxicity (caspase-3) Hek293 (AID 664); settings: HEK293 caspase-3 activation, DMSO = 0%, 100 µM tamoxifen = 100%; at 92.2 µM (top of the series);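 further: cells exposed to compound for 16 h at 37 °C before readout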
Procedure, shortened: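 Concentration-response qHTS: caspase 3/7 activation measured by luminescent aminoluciferin substrate cleavage after 16 h compound exposure of Hek 293 cells. AC50 from Hill equation, with DMSO as basal and 100 uM tamoxifen as 100%.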

[5] = Cellular Toxicity (caspase-3) N2a (AID 665);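 further: compound exposure lasted 16 h at 37 °C before readout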
Procedure, shortened: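 Caspase-3/7 activation measured as luminescence from Caspase-Glo reagent (1 h, room temperature) after 16 h compound exposure of mouse N2a cells. AC50 values from Hill-equation concentration-response, scaled between DMSO and 10 uM staurosporine.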

[6] = Cellular Toxicity (caspase-3) NIH 3T3 (AID 666);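 further: caspase signal read after 16 h compound exposure; 0% = DMSO basal and 100% = 100 µM tamoxifen stimulation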
Procedure, shortened: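 Caspase-Glo 3/7 luminescence reported caspase activation in 1000 NIH 3T3 cells/well after 16 h compound exposure at 37 C. DMSO set basal and 100 uM tamoxifen set 100% stimulation; concentration-response modeled with the Hill equation for AC50.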

[7] = Cellular Toxicity (caspase-3) Renal Proximal Tubule (AID 667); settings: Potency: caspase-3 activation;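 further: cells exposed to compound for 16 hours at 37 °C before detection; 0% = DMSO basal and 100% = 10 µM staurosporine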
Procedure, shortened: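 Freshly isolated primary rat kidney proximal tubule cells, 1000/well, treated 16 hr at 37 °C, then Caspase-Glo 3/7 luminescence after 1 hr. Normalized to DMSO and 10 uM staurosporine; AC50 from Hill fit.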

[8] = molecular target: Cytochrome P450 3A4 (Homo sapiens) (UniProt P08684); test: qHTS Assay for Inhibitors and Substrates of Cytochrome P450 3A4 (AID 884); further: on the % scale 0 is the no-effect control and ±100 the full control effect; nearly all actives have a fitted effect of over 50% in size
Procedure, shortened: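 Luminescent readout of luciferin produced by CYP3A4 (20 nM) dealkylation of Luciferin-PPXE, 25 uM (its KM). NADPH-driven reaction ran 60 min at RT after 10 min compound preincubation; data scaled to 57 uM ketoconazole as 100% inhibition.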

[9] = Cell Viability - LYMP2-001 (AID 921);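 further: 0% = DMSO only and full inhibition = tetraoctylammonium bromide control wells; nearly all actives have a fitted effect of over 70% in size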
Procedure, shortened: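 Human lymphoblastoid LYMP2-001 cells, 2500 per well, in complete medium, treated 24 h at 37 C. Viability from cellular ATP by CellTiter-Glo luminescence; AC50 from Hill-equation fits of qHTS concentration-response.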

[10] = MultiTox-Fluor Cytotoxicity Assay - LYMP1-001 - Dead Cells (AID 946)
Procedure, shortened: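 Cytotoxicity as increased dead-cell protease fluorescence (bis-AAF-R110, 485/520 nm), read 60 min after MultiTox-Fluor reagent. Human lymphoblastoid line exposed 16 h; Hill-fitted AC50, with DMSO as 0% and 15 uM tetraoctylammonium bromide as 100%.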

[11] = MultiTox-Fluor Cytotoxicity Assay - LYMP1-001 - Live Cells (AID 947);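 further: 0% = DMSO only and full inhibition = tetraoctylammonium bromide control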
[12] = Cell Viability - LYMP1-002 - Assay at 16 hr (AID 948);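 further: 0% = DMSO alone and full effect = 92 µM tetraoctylammonium bromide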
Procedure, shortened: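 LYMP1-002 human lymphoblastoid cells, 2500/well, were treated with compounds for 16 hr at 37 C in complete medium. Viability was read as intracellular ATP by CellTiter-Glo luminescence, and AC50 was derived from a Hill fit to concentration-response data.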

[13] = MultiTox-Fluor Cytotoxicity Assay - LYMP1-002 - Live Cells (AID 955);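 further: cells exposed to compound for 16 hours; on the % scale 0 is the no-effect control and ±100 the full control effect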
Procedure, shortened: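 After 16 h compound exposure at 37 C, live LYMP1-002 lymphoblastoid cells (2500/well) were quantified by cleavage of cell-permeant GF-AFC substrate, read at 405/510 nm after 60 min. Concentration-response fitted with Hill equation for AC50.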

[14] = MultiTox-Fluor Cytotoxicity Assay - LYMP1-002 - Dead Cells (AID 960); further: nearly all actives have a fitted effect of over 60% in size
Procedure, shortened: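 Dead-cell fluorescence (Ex/Em 485/520) after 16 h compound exposure at 37 C of LYMP1-002 lymphoblastoid cells in complete medium; AC50 by Hill equation, with data scaled between DMSO and 15 uM tetraoctylammonium bromide.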

[15] = MultiTox-Fluor Cytotoxicity Assay - LYMP1-003 - Dead Cells (AID 961); further: nearly all actives have a fitted effect of over 70% in size
Procedure, shortened: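 Dead-cell protease release, detected as bis-AAF-R110 fluorescence at 485/520 nm, was measured in LYMP1-003 cells after 16 h compound treatment at 37 C. AC50 values came from Hill-modeled qHTS curves normalized to DMSO (0%) and 15 uM tetraoctylammonium bromide (100%).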

[16] = MultiTox-Fluor Cytotoxicity Assay - LYMP1-003 - Live Cells (AID 962);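 further: cells exposed to compound for 16 hours at 37 °C; 0% = DMSO only and full loss = 92 µM tetraoctylammonium bromide; cytotoxic hits lower the live-cell protease signal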
Procedure, shortened: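 Live-cell protease activity (GF-AFC substrate, 405/510 nm, 60 min at room temperature) after 16 h, 37 C compound exposure of human lymphoblastoid LYMP1-003 cells; concentration-response fitted to the Hill equation for AC50.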

[17] = Cell Viability - LYMP1-003 - Assay at 24 hr (AID 963);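 further: plate controls were DMSO only for no effect and tetraoctylammonium bromide positive control for full effect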
Procedure, shortened: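 Concentration-response qHTS: ATP loss measured by CellTiter-Glo luminescence after 24 h compound exposure at 37 C. Cells were LYMP1-003 human lymphoblastoid, 2500 per well. AC50 derived via standard Hill equation modeling.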

[18] = Cell Viability - LYMP1-003 - Assay at 40 hr (AID 964); further: on the % scale 0 is the no-effect control and ±100 the full control effect; nearly all actives have a fitted effect of over 60% in size
Procedure, shortened: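 Viability is taken as cellular ATP, read by CellTiter-Glo luminescence after 40 h of compound exposure at 37 C. Cells: human lymphoblastoid line LYMP1-003 at 2500/well; AC50 values derived by Hill-equation fitting of concentration-response data.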

[19] = Cell Viability - LYMP2-003 (AID 965);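 further: cells exposed to compounds for 24 h before reading; 0% = DMSO only and full effect = 92 µM tetraoctylammonium bromide; nearly all actives have a fitted effect of over 50% in size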
Procedure, shortened: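 Human lymphoblastoid LYMP2-003 cells, 2500/well, exposed to compounds for 24 h at 37 C in complete medium. Viability read as intracellular ATP by CellTiter-Glo luminescence; AC50 from Hill-equation fits of qHTS concentration-response data.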

Cytochrome P450 3A4 (Homo sapiens), sequence (P08684 whole entry, looked up): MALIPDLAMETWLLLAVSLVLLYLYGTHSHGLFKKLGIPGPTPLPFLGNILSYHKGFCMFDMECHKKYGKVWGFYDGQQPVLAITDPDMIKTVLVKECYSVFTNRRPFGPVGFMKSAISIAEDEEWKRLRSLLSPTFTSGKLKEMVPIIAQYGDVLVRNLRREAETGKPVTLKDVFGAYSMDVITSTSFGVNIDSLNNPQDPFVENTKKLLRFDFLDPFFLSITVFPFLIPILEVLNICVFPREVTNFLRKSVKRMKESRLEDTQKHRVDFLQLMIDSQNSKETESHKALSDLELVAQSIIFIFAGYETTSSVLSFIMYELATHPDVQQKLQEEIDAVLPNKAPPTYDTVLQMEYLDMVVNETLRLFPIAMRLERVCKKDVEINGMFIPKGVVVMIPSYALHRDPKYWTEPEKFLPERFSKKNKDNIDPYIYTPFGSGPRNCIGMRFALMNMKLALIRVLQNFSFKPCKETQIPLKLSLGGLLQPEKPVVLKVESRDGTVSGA

CC1(N)CCC(C(C)(C)N)CC1 (configuration not stated)
inactive: caspase-3 activation [1] -0.66% | outcome [2] | caspase-3 activation [3] 0.688% | caspase-3 activation [4] -1.41% | outcome [5] | outcome [6] | Potency [7] | Potency [8] | Potency [9] | outcome [10] | outcome [11] | outcome [12] | outcome [13] | outcome [14] | Potency [15] | Potency [16] | Potency [17] | Potency [18] | Potency [19]

Cc1cscn1
inactive: caspase-3 activation [1] 0.991% | outcome [2] | caspase-3 activation [3] 0.996% | caspase-3 activation [4] 1.04% | outcome [5] | outcome [6] | Potency [7] | Potency [8] | Potency [9] | outcome [10] | outcome [11] | outcome [12] | outcome [13] | outcome [14] | Potency [15] | Potency [16] | Potency [17] | Potency [18] | Potency [19]

O=C(O[C@@H](C(=O)O)[C@@H](OC(=O)c1ccccc1)C(=O)O)c1ccccc1
inactive: caspase-3 activation [1] 0.793% | outcome [2] | caspase-3 activation [3] 0.201% | caspase-3 activation [4] -0.248% | outcome [5] | outcome [6] | Potency [7] | Potency [8] | Potency [9] | outcome [10] | outcome [11] | outcome [12] | outcome [13] | outcome [14] | Potency [15] | Potency [16] | Potency [17] | Potency [18] | Potency [19]

BrC(Br)C(Br)Br
inactive: caspase-3 activation [1] -0.634% | outcome [2] | caspase-3 activation [3] 0.661% | caspase-3 activation [4] -0.575% | outcome [5] | outcome [6] | Potency [7] | Potency [8] | Potency [9] | outcome [10] | outcome [11] | outcome [12] | outcome [13] | outcome [14] | Potency [15] | Potency [16] | Potency [17] | Potency [18] | Potency [19]

CC(=O)Nc1cccc(N)c1
inactive: caspase-3 activation [1] 0.0656% | outcome [2] | caspase-3 activation [3] 0.403% | caspase-3 activation [4] 0.134% | outcome [5] | outcome [6] | Potency [7] | Potency [8] | Potency [9] | outcome [10] | outcome [11] | outcome [12] | outcome [13] | outcome [14] | Potency [15] | Potency [16] | Potency [17] | Potency [18] | Potency [19]

O=C(O)CNC(=O)c1ccc(CO)o1
inactive: caspase-3 activation [1] -0.765% | outcome [2] | caspase-3 activation [3] -0.71% | caspase-3 activation [4] -0.0261% | outcome [5] | outcome [6] | Potency [7] | Potency [8] | Potency [9] | outcome [10] | outcome [11] | outcome [12] | outcome [13] | outcome [14] | Potency [15] | Potency [16] | Potency [17] | Potency [18] | Potency [19]

CC/C=C/C#N
inactive: caspase-3 activation [1] -0.969% | outcome [2] | caspase-3 activation [3] 0.211% | caspase-3 activation [4] 1.85% | outcome [5] | outcome [6] | Potency [7] | Potency [8] | Potency [9] | outcome [10] | outcome [11] | outcome [12] | outcome [13] | outcome [14] | Potency [15] | Potency [16] | Potency [17] | Potency [18] | Potency [19]

CCN(Cc1ccccc1)c1ccccc1
inactive: caspase-3 activation [1] -0.109% | outcome [2] | caspase-3 activation [3] 0.0577% | caspase-3 activation [4] -1.67% | outcome [5] | outcome [6] | Potency [7] | Potency [8] | Potency [9] | outcome [10] | outcome [11] | outcome [12] | outcome [13] | outcome [14] | Potency [15] | Potency [16] | Potency [17] | Potency [18] | Potency [19]

C=Cc1ccccc1C=C
inactive: caspase-3 activation [1] 0.384% | outcome [2] | caspase-3 activation [3] 0.884% | caspase-3 activation [4] 1.48% | outcome [5] | outcome [6] | Potency [7] | Potency [8] | Potency [9] | outcome [10] | outcome [11] | outcome [12] | outcome [13] | outcome [14] | Potency [15] | Potency [16] | Potency [17] | Potency [18] | Potency [19]

CC(=O)OCCC(C)C
inactive: caspase-3 activation [1] 0.804% | outcome [2] | caspase-3 activation [3] -0.942% | caspase-3 activation [4] -0.0363% | outcome [5] | outcome [6] | Potency [7] | Potency [8] | Potency [9] | outcome [10] | outcome [11] | outcome [12] | outcome [13] | outcome [14] | Potency [15] | Potency [16] | Potency [17] | Potency [18] | Potency [19]

Oc1c(Cl)ccc(Cl)c1Cl
inactive: caspase-3 activation [1] 0.532% | outcome [2] | caspase-3 activation [3] 0.28% | caspase-3 activation [4] 4.28% | outcome [5] | outcome [6] | Potency [7] | Potency [8] | Potency [9] | outcome [10] | outcome [11] | outcome [12] | outcome [13] | outcome [14] | Potency [15] | Potency [16] | Potency [17] | Potency [18] | Potency [19]

O=C(Cl)c1c(Cl)cccc1Cl
inactive: caspase-3 activation [1] -0.17% | outcome [2] | caspase-3 activation [3] 0.0127% | caspase-3 activation [4] 0.529% | outcome [5] | outcome [6] | Potency [7] | Potency [8] | Potency [9] | outcome [10] | outcome [11] | outcome [12] | outcome [13] | outcome [14] | Potency [15] | Potency [16] | Potency [17] | Potency [18] | Potency [19]

CCC(C)=O
inactive: caspase-3 activation [1] -0.0673% | outcome [2] | caspase-3 activation [3] 0.152% | caspase-3 activation [4] -2.5% | outcome [5] | outcome [6] | Potency [7] | Potency [8] | Potency [9] | outcome [10] | outcome [11] | outcome [12] | outcome [13] | outcome [14] | Potency [15] | Potency [16] | Potency [17] | Potency [18] | Potency [19]
